The full data set covers some 8,800 targets. This sample favours those with a hit. About 0.5% of all pairs of compound and target were hits. Unmarked numbers belong to inactive results.
Assays:
Assay in all cases: log2 fold change, soluble protein after heating vs DMSO (PISA); higher = thermal stabilisation; K562 lysate, 10 uM; active = over 0.2 and 3.5 SD of the protein, either way, in both replicates (recomputed)
alvocidib = compound: CN1CC[C@H](c2c(O)cc(O)c3c(=O)cc(-c4ccccc4Cl)oc23)[C@H](O)C1 [alvocidib]
How it was run: (§1)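 Soluble protein was defined as the supernatant remaining after 21,000xg for 90 min, following pooling of heated aliquots and adjustment to 0.5% NP-40 at 4°C. Before that, crude K562 extract at 1 mg/mL protein in PBS pH 7.4 with 1 mM MgCl2 was treated with 10 μM compound for 30 min and heated for 3 min across 48°C-58°C. Quantification used TMTpro 16plex LC-MS/MS with channel sums equalised, and values are log-two fold changes in thermal stability relative to solvent controls from duplicates.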

Tubastatin A = compound: CN1CCc2c(c3ccccc3n2Cc2ccc(C(=O)NO)cc2)C1 [Tubastatin A]
How it was run: as §1

[1] = compound: CNC(=O)C1=CC=CC=C1NC2=NC(=NC=C2Cl)NC3=C(C=C(C=C3)N4CCOCC4)OC
How it was run: as §1

defactinib = compound: CNC(=O)c1ccc(Nc2ncc(C(F)(F)F)c(NCc3nccnc3N(C)S(C)(=O)=O)n2)cc1 [defactinib]
How it was run: as §1

[2] = compound: CNc1nc(-c2ccc3c(N)n[nH]c3c2)cc(N2C[C@@H](C(=O)NC3CCCCC3)CC[C@H]2C)n1
How it was run: as §1

encorafenib = compound: COC(=O)N[C@@H](C)CNc1nccc(-c2cn(C(C)C)nc2-c2cc(Cl)cc(NS(C)(=O)=O)c2F)n1 [encorafenib]
How it was run: as §1

[3] = compound: COC(=O)[C@H](CCSC)NC(=O)C1=C(C=C(C=C1)NC[C@H](CS)N)C2=CC=CC=C2
How it was run: as §1

alisertib = compound: COc1cc(Nc2ncc3c(n2)-c2ccc(Cl)cc2C(c2c(F)cccc2OC)=NC3)ccc1C(=O)O [alisertib]
How it was run: as §1

[4] = compound: COc1cc2nc(-c3cc(F)ccc3O)nc(N[C@@H]3CNC[C@H]3C(C)(C)O)c2cc1OC
How it was run: as §1

gefitinib = compound: COc1cc2ncnc(Nc3ccc(F)c(Cl)c3)c2cc1OCCCN1CCOCC1 [gefitinib]
How it was run: as §1

lapatinib = compound: CS(=O)(=O)CCNCc1ccc(-c2ccc3ncnc(Nc4ccc(OCc5cccc(F)c5)c(Cl)c4)c3c2)o1 [lapatinib]
How it was run: as §1

pictilisib = compound: CS(=O)(=O)N1CCN(Cc2cc3nc(-c4cccc5[nH]ncc45)nc(N4CCOCC4)c3s2)CC1 [pictilisib]
How it was run: as §1

crizotinib = compound: C[C@@H](Oc1cc(-c2cnn(C3CCNCC3)c2)cnc1N)c1c(Cl)ccc(F)c1Cl [crizotinib]
How it was run: as §1

[5] = compound: C[C@H](C1=CC=C(C=C1)C(=O)NC2=C3C=CNC3=NC=C2)N
How it was run: as §1

duvelisib = compound: C[C@H](Nc1ncnc2nc[nH]c12)c1cc2cccc(Cl)c2c(=O)n1-c1ccccc1 [duvelisib]
How it was run: as §1

gandotinib = compound: Cc1cc(Nc2cc(CN3CCOCC3)c3nc(C)c(Cc4ccc(Cl)cc4F)n3n2)n[nH]1 [gandotinib]
How it was run: as §1

tozasertib = compound: Cc1cc(Nc2cc(N3CCN(C)CC3)nc(Sc3ccc(NC(=O)C4CC4)cc3)n2)n[nH]1 [tozasertib]
How it was run: as §1

doramapimod = compound: Cc1ccc(-n2nc(C(C)(C)C)cc2NC(=O)Nc2ccc(OCCN3CCOCC3)c3ccccc23)cc1 [doramapimod]
How it was run: as §1

bafetinib = compound: Cc1ccc(NC(=O)c2ccc(CN3CC[C@H](N(C)C)C3)c(C(F)(F)F)c2)cc1Nc1nccc(-c2cncnc2)n1 [bafetinib]
How it was run: as §1

[6] = compound: Cc1cccc(CC(=O)N2CCc3c2ccc(-c2cn(C)c4ncnc(N)c24)c3F)n1
How it was run: as §1

UniProt Q9BR61, sequence (Q9BR61 whole entry, looked up): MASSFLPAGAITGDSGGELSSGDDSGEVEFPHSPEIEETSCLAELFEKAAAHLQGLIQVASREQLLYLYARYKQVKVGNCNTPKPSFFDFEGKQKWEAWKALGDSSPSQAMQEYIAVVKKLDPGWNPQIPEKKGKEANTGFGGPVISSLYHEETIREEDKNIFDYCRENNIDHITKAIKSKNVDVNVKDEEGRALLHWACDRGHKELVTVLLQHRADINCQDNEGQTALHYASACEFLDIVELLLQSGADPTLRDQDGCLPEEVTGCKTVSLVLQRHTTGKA
UniProt Q562R1, sequence (Q562R1 whole entry, looked up): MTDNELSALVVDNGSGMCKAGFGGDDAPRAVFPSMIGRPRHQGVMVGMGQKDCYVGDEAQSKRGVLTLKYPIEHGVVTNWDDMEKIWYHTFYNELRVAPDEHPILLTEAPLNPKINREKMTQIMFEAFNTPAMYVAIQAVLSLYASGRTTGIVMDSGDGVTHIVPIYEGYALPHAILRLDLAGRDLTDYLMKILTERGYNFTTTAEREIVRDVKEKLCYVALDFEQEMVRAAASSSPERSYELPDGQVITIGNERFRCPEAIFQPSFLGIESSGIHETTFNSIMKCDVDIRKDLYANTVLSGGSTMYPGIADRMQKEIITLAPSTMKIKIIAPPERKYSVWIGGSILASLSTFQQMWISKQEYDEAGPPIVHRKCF
UniProt Q92685, sequence (Q92685 whole entry, looked up): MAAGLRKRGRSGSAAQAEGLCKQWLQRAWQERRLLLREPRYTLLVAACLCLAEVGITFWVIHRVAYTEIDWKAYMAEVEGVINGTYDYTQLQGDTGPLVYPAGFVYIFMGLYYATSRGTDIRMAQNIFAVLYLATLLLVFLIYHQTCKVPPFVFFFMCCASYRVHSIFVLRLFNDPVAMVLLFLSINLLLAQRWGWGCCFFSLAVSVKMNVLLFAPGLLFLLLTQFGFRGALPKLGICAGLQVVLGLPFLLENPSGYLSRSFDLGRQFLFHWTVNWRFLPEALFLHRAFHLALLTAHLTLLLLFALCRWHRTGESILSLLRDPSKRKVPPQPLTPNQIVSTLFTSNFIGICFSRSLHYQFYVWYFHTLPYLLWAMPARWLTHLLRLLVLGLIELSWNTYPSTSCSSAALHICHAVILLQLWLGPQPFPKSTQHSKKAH
UniProt P28288, sequence (P28288 whole entry, looked up): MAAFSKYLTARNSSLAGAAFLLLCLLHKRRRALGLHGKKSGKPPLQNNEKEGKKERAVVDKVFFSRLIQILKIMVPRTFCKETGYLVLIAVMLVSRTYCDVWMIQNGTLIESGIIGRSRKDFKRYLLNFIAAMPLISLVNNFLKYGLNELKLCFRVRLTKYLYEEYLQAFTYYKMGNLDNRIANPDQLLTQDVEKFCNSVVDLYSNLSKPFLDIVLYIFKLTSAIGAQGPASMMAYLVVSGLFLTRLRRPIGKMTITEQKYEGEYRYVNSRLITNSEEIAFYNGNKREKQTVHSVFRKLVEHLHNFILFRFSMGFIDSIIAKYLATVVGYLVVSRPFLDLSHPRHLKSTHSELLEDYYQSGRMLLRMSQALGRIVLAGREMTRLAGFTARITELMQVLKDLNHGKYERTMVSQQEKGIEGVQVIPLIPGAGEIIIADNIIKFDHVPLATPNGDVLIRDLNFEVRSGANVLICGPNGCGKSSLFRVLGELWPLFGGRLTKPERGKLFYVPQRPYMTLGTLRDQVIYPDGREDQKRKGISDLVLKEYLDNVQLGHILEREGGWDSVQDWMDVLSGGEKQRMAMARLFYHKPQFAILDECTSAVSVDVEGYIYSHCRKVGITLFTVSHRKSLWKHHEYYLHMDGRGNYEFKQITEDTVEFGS
UniProt P35573, sequence (P35573 whole entry, looked up): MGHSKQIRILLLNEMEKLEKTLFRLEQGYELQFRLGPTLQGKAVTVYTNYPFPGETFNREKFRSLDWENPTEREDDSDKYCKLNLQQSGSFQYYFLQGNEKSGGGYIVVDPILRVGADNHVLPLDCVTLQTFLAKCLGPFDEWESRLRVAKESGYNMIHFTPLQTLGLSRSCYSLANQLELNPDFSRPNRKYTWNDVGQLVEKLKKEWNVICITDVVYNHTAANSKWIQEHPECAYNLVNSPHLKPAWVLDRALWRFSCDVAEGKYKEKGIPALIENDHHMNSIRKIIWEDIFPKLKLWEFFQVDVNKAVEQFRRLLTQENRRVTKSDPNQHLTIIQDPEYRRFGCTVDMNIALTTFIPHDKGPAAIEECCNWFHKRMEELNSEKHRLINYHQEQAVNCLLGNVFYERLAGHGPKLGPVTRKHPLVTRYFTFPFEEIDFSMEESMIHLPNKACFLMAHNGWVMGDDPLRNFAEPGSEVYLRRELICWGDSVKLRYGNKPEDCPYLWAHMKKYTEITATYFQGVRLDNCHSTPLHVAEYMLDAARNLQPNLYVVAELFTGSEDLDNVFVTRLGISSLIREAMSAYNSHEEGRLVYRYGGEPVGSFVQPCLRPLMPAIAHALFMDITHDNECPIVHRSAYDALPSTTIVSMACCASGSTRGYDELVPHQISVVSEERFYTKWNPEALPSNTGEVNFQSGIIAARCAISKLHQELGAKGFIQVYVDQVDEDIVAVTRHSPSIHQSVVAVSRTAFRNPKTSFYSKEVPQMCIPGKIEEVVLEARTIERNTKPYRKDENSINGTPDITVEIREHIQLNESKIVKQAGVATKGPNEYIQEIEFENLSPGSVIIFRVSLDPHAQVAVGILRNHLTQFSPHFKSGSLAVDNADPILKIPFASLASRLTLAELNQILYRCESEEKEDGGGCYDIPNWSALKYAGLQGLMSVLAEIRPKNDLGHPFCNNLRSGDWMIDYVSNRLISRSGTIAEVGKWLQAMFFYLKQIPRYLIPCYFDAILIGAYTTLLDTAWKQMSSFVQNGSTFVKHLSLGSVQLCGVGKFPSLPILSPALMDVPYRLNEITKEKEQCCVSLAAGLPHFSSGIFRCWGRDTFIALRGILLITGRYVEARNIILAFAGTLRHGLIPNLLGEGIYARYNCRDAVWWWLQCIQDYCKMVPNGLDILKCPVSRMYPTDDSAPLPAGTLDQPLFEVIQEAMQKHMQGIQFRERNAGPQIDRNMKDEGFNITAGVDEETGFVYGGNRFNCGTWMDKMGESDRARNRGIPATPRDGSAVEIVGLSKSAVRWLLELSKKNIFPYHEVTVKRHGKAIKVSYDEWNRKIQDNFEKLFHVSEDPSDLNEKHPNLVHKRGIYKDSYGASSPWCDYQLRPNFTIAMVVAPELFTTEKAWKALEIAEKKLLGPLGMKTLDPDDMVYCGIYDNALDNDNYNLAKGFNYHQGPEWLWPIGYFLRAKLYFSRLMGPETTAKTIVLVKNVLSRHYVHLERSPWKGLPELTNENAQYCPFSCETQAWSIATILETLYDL
UniProt Q9Y303, sequence (Q9Y303 whole entry, looked up): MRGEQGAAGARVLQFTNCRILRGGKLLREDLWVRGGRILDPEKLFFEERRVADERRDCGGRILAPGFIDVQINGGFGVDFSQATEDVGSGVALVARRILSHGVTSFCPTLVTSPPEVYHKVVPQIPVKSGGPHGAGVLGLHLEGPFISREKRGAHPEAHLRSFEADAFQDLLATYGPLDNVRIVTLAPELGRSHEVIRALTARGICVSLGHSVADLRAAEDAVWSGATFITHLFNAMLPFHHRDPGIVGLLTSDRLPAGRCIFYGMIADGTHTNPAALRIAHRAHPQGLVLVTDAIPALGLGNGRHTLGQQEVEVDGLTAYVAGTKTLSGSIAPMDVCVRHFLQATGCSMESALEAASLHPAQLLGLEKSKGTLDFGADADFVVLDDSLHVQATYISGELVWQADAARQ
UniProt O15120, sequence (O15120 whole entry, looked up): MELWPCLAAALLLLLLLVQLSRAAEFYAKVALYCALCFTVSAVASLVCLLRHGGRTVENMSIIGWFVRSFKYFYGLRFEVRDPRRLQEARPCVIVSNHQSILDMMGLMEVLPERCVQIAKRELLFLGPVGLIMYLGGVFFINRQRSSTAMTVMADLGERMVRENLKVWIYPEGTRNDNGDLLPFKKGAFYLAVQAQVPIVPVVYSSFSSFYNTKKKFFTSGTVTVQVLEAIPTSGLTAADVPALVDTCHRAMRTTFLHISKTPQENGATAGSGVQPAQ
UniProt P55263, sequence (P55263 whole entry, looked up): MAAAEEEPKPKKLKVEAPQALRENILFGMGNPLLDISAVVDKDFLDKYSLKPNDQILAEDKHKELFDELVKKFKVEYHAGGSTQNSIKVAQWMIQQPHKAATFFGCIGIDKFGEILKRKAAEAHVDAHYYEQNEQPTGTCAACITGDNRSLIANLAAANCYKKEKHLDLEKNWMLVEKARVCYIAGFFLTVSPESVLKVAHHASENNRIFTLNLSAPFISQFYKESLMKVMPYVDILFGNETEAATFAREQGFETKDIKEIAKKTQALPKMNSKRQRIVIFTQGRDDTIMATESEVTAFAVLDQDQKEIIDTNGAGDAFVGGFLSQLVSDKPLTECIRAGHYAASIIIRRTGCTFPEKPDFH
UniProt P14621, sequence (P14621 whole entry, looked up): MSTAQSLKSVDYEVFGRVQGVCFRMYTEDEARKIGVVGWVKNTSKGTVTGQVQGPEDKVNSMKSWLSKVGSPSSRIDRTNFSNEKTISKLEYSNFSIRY
UniProt Q9BT30, sequence (Q9BT30 whole entry, looked up): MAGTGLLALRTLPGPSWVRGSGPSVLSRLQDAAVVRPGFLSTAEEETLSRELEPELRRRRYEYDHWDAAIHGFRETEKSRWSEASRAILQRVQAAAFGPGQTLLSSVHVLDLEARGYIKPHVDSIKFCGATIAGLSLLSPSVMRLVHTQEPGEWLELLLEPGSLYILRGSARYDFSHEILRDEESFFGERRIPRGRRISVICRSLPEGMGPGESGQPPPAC
UniProt Q96GS6, sequence (Q96GS6 whole entry, looked up): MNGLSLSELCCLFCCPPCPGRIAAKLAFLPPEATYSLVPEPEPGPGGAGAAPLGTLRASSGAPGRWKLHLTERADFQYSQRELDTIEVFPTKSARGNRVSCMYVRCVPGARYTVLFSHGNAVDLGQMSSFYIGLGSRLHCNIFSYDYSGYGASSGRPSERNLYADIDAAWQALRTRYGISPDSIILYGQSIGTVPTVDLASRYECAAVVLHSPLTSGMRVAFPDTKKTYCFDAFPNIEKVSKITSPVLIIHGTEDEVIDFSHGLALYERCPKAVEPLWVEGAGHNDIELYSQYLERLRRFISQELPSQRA

Target	log2 fold change (alvocidib)	log2 fold change (Tubastatin A)	log2 fold change [1]	log2 fold change (defactinib)	log2 fold change [2]	log2 fold change (encorafenib)	log2 fold change [3]	log2 fold change (alisertib)	log2 fold change [4]	log2 fold change (gefitinib)	log2 fold change (lapatinib)	log2 fold change (pictilisib)	log2 fold change (crizotinib)	log2 fold change [5]	log2 fold change (duvelisib)	log2 fold change (gandotinib)	log2 fold change (tozasertib)	log2 fold change (doramapimod)	log2 fold change (bafetinib)	log2 fold change [6]
AKR1B1 (UniProt P15121)	0.033	0.023	-0.003	-0.01	-0.072	0.019	0.009	0.015	-0.008	-0.016	-0.009	0.006	0.065	-0.102	-0.006	0.037	-0.014	-0.022	0.011	0.006
ALKBH4 (UniProt Q9NXW9)	0.029	-0.093	-0.003	0.166	0.026	0.053	-0.02	0.019	-0.03	0.044	-0.02	0.003	0.04	-0.055	0.035	-0.019	0.047	-0.018	-0.108	-0.028
ACTBL2 (UniProt Q562R1)	-0.083	-0.111	-0.01	0.093	-0.008	-0.226	0.005	-0.273	0.009	-0.223	0.163	0.102	0.091	0.408	-0.035	-0.166	-0.201	-0.15	0.37	-0.547 (active)
ADK (UniProt P55263)	0.246	-0.025	0.178	0.026	0	-0.048	0.068	-0.063	-0.015	0.158	0.154	0.169	0.235	-0.007	0.059	0.532 (active)	-0.005	0.014	0.292	-0.064
ACBD6 (UniProt Q9BR61)	-0.009	-0.15	0.056	-0.005	0.016	-0.003	0.051	-0.006	0.016	-0.022	-0.002	0.01	-0.04	-0.036	0.063	-0.01	-0.051	-0.024	-0.047	0.006
ALDH18A1 (UniProt P54886)	-0.005	-0.049	0.005	0.006	-0.01	-0.009	0.062	0.01	0.017	0.001	-0.052	-0.063	-0.034	0.001	-0.017	-0.064	0.002	0.047	-0.006	0.018
ABHD17A isoform 2 (UniProt Q96GS6)	-0.025	0.023	-0.025	-0.009	0.01	-0.009	-0.222	-0.12	0.04	0.044	-0.034	-0.044	0.017	-0.074	0.01	0.139	0.019	0.044	0.019	0.065
AK1 (UniProt P00568)	0.154	0.009	-0.034	-0.035	-0.007	-0.036	-0.07	0	0.013	-0.019	-0.027	-0.011	0.091	0.285 (active)	-0.001	-0.118	0.023	-0.037	0.06	-0.189
ABCD3 (UniProt P28288)	-0.064	0.1	-0.114	-0.019	-0.048	0.028	0.444 (active)	0.044	-0.013	0.145	0.179	-0.019	-0.063	0.014	0.019	0.079	0.098	-0.002	0.027	-0.006
AGTPBP1 (UniProt Q9UPW5)	0.034	0.046	0.024	-0.058	-0.001	-0.014	-0.031	0.097	-0.039	-0.004	0.008	-0.103	-0.121	0.018	0.009	-0.271	0.028	0.007	0.001	0.113
AGL (UniProt P35573)	0.046	-0.099	0.014	0.024	-0.002	0.008	0.178	-0.004	-0.012	-0.007	-0.004	0	-0.019	0.115	-0.013	-0.094	0.014	0.029	-0.037	-0.059
ACYP2 (UniProt P14621)	0.084	-0.021	0.007	0.329 (active)				-0.096	-0.009	-0.02	-0.049	-0.065	0.082	0.217		-0.076		-0.024	-0.002	-0.105
AGPAT2 (UniProt O15120)	-0.008	0.01	0.091	-0.104		0.054	-0.043	0.009		0.052			-0.097	0.006		-0.145	0.048	0.1		0.021
ALG3 (UniProt Q92685)	-0.04	-0.009	-0.436	0.165	-0.043	-0.061	0.171		-0.033		-0.069	0.031	-0.057	-0.15	-0.104	0	-0.04	0.037	-0.061	0.261
ABI1 isoform 6 (UniProt Q8IZP0)						-0.212	0.114		0.023		0.007						-0.061			
AMDHD2 (UniProt Q9Y303)	0.012			-0.059									-0.056	0.052		-0.015		0.057		0.065
ANKRD44 isoform 2 (UniProt Q8N8A2)	-0.688		0.075	-0.129		-0.048	0.103	0.2	0.119	0.169	-0.004	0.046		-1.57 (active)		0.465	0.12		-0.405	0.766 (active)
ALKBH7 (UniProt Q9BT30)	-0.016	-0.045	0.35		-0.029	-0.115	0.201	0.333		-0.108			-0.049	0.289	0.091	0.08	-0.045	-0.062		0.187
ARHGEF2 (UniProt V9GYF0)		-0.07		-0.211	0.082	-0.035	0.014	-0.083	0.112	0.229	-0.134				0.11		0.041			
ANKRD30A (UniProt Q9BXX3)	-0.148	-0.294			0.017	0.053	0	-0.009	1.45 (active)	-0.03	-0.228	0.028	0.128	-0.155	-0.038	1.59 (active)	0.281	-0.068	0.069	0.918
ANXA2 (UniProt H0YL33)	0.315	0.109	-0.177		0.222			0.001	0.005	0.097	0.026	-0.028	-0.048	0.284	0.044	-0.163		0.017	0.031	-0.054
ACAT1, A0A5F9ZHJ0	-0.023	0.081						-0.035		-0.056				-0.151		-0.075				0.208
ALDH18A1 isoform 2 (UniProt P54886)		-0.06		0.016	-0.139								0.127		0.088			-0.134		
ABCA3 (UniProt Q99758)	0.109	0.188	-0.017	-0.037	0.317	-0.12	0.025		-0.09		0.025	-0.028	-0.469 (active)	-0.156	0.061	0.113	-0.16	0.203	-0.006	-0.075
